The results in this text go back to PubChem BioAssay (EPA / NIEHS).

“And” between values parts separate entries of the source, which are not always exact repeats. Identical values can stand only once. Inconclusive results are not listed. The source made the active and inactive calls. How the source made its calls: active means hit-call score of the fitted dose curve at least 0.9, where 1 is the maximum; inconclusive means response in the unintended direction; inactive means score below 0.9.

rat CYP2D2, Cyp2d26 (gene 25053), sequence (P10634 whole entry, looked up): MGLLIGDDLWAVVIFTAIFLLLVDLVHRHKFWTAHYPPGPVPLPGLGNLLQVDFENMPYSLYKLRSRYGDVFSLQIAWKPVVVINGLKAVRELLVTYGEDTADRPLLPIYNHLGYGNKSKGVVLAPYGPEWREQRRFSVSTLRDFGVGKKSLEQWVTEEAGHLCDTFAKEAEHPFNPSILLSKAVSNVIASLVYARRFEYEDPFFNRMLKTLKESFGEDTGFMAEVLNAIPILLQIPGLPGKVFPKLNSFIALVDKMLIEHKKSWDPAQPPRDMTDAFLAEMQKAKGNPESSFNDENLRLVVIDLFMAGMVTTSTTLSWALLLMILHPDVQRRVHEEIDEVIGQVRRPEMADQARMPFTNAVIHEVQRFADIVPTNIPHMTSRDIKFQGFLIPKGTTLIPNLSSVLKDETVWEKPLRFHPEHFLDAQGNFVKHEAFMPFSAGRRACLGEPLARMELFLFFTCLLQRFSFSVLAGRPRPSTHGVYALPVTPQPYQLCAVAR

The assay concerns the target rat CYP2D2, Cyp2d26 (gene 25053) (UniProt P10634). Kind of assay: NVS_ADME_rCYP2D2: NovaScreen (NVS) CYP450-related Enzyme Activity (ADME) Assay for rat CYP2D2 (AID 2283124). The protocol: NVS_ADME_rCYP2D2 is a biochemical, single-readout assay that uses extracted gene-proteins in a cell-free assay. Measurements were taken 0.75 hour after chemical dosing in a 96-well plate.NVS_ADME_rCYP2D2 is one of one assay component(s) measured or calculated from the NVS_ADME_rCYP2D2 assay. It is designed to make measurements of enzyme activity, a form of enzyme reporter, as detected with fluorescence intensity signals by Fluorescence technology.Data from the assay component NVS_ADME_rCYP2D2 was analyzed into 1 assay endpoint. This assay endpoint, NVS_ADME_rCYP2D2, was analyzed in the positive analysis fitting direction relative to Acetonitrile as the negative control and baseline of activity. Using a type of enzyme reporter, loss-of-signal activity can be used to understand changes in the enzymatic activity as they relate to the gene Cyp2d2. Furthermore, this assay endpoint can be referred to as a primary readout, because this assay has produced multiple assay endpoints where this one serves a enzymatic activity function. To generalize the intended target to other relatable targets, this assay endpoint is annotated to the cyp intended target family, where the subfamily is xenobiotic metabolism.
Binding assays used specific radioligands (tritiated, iodinated) with non-radioactive competitive displacement ligands in agonist or antagonist protocols (as indicated) and various reference compounds and inhibitors to titrate specific binding to receptors and transporters. Most enzyme assays (CYPs, kinases, phosphatases, proteases, HDACs) used recombinant protein and specific substrates (fluorescence mostly, some colorimetric and radioactive) and inhibitors, followed by a biochemical separation of substrate and product. All assays for the biochemical HTS were initially run in duplicate at a single concentration (10 uM for CYP450 assays and 25 uM for all others). Assay-chemical combinations meeting a pre-defined threshold (e.g., 30% inhibition and other criteria defined below) were then run in singleton concentration-response format with maximum concentration of 20 uM for CYPs and 50 uM for all others. Each assay was run with positive and negative controls, and concurrent controls on every plate. The follow-up (secondary) screen tested active chemical-pairs in concentration series, as well as a few additional assays not tested in the primary screen, some selected negative inactives, and several cases re-run in the concentration series for confirmatory purposes.
As usually defined, the AC50 is the concentration at which the activity in the assay is half-maximal. Regarding `CC[C@H](C)[C@H]1O[C@]2(C=C[C@@H]1C)C[C@@H]1C[C@@H](C/C=C(\C)[C@@H](O[C@H]3C[C@H](OC)[C@@H](O[C@H]4C[C@H](OC)[C@@H](NC)[C@H](C)O4)[C@H](C)O3)[C@@H](C)/C=C/C=C3\CO[C@@H]4[C@H](O)C(C)=C[C@@H](C(=O)O1)[C@]34O)O2`, the concentration at half-maximal activity (AC50) was 3.96 µM (active). Still for that read-out and setting: under `FC(F)C(F)(F)OCC(Cn1cncn1)c1ccc(Cl)cc1Cl` (stereo not drawn) stands 5.52 µM (active). The same measure, in the same setting: in the case of `CC(C)=CC1C(C(=O)OCN2C(=O)C3=C(CCCC3)C2=O)C1(C)C` (stereo not drawn) it was 10 µM (active). The same measure, in the same setting: in the case of `CCCCOC(=O)[C@@H](C)Oc1ccc(Oc2ccc(C#N)cc2F)cc1` it was 12.1 µM (active). Consider `CCOC(=O)CC(SP(=O)(OC)OC)C(=O)OCC` (stereo not drawn), for which the call was inactive. Take `C[Si](Cn1cncn1)(c1ccc(F)cc1)c1ccc(F)cc1`: the concentration at half-maximal activity (AC50) is 1.87 µM (active). For `CCCOCC(=Nc1ccc(Cl)cc1C(F)(F)F)n1ccnc1`, the half-maximal activity concentration (AC50) was 3.2 µM (active).

With `CCOP(=O)(NC(C)C)Oc1ccc(SC)c(C)c1` (stereo not drawn), the AC50 was 5.06 µM (active). In the case of `CNc1cnn(-c2cccc(C(F)(F)F)c2)c(=O)c1Cl`, the compound was classed as inactive. Still for that read-out and setting: in the case of `CCOP(=S)(OCC)Oc1ccc2c(C)c(Cl)c(=O)oc2c1` it was “inactive”. On the same count and under the same terms, in the case of `CCOP(=S)(OCC)Oc1ccc([N+](=O)[O-])cc1` it was “inactive”.

As to `CC(C1CC1)C(O)(Cn1cncn1)c1ccc(Cl)cc1` (stereo not drawn), the half-maximal activity concentration (AC50) is 3.14 µM (active) and 4.54 µM (active). On the same count and under the same terms, under `CCCSP(=O)(OCC)Oc1ccc(Br)cc1Cl` (stereo not drawn) stands 8.58 µM (active).
